Results published in the supplement of paper PMC10849652.
Of roughly 8,800 targets only a part is listed; those with a hit were picked by preference. About 0.5% of all pairs of compound and target were hits.

Experiments:
Assay in all cases: log2 fold change, soluble protein after heating vs DMSO (PISA); higher = thermal stabilisation; K562 lysate, 10 uM; active = over 0.2 and 3.5 SD of the protein, either way, in both replicates (recomputed)
[1] = compound: NCC(=O)Nc1ccc(-n2nc(C(F)(F)F)cc2-c2ccc3c(ccc4ccccc43)c2)cc1
Method in brief: (§1)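 K562 pellets were dounce-homogenised in PBS pH 7.4 containing 1 mM MgCl2, and the crude extract, at 1 mg/mL protein, was exposed to 10 μM compound for 30 min. Aliquots were heated for 3 min across 48°C-58°C, pooled, brought to 0.5% NP-40 at 4°C and spun at 21,000xg for 90 min, with the supernatant taken as soluble protein. TMTpro 16plex LC-MS/MS with equalised channel sums quantified that protein. Values are log-two fold changes in thermal stability relative to solvent controls, taken from duplicates.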

vorinostat = compound: O=C(CCCCCCC(=O)Nc1ccccc1)NO [vorinostat]
Method in brief: as §1

silmitasertib = compound: O=C(O)c1ccc2c(c1)nc(Nc1cccc(Cl)c1)c1ccncc12 [silmitasertib]
Method in brief: as §1

[2] = compound: O=C1NC(=O)C(c2cnc3ccccn23)=C1c1cn2c3c(cc(F)cc13)CN(C(=O)N1CCCCC1)CC2
Method in brief: as §1

entospletinib = compound: c1cn2cc(-c3ccc4cn[nH]c4c3)nc(Nc3ccc(N4CCOCC4)cc3)c2n1 [entospletinib]
Method in brief: as §1

Measured: log2 fold change

MON2 isoform 5 (UniProt Q7Z3U7)
active: vorinostat -0.525
inactive: [1] 0.021 | silmitasertib 0.021 | [2] 0 | entospletinib 0.005

MPDZ (UniProt O75970)
inactive: [1] 0.058 | silmitasertib 0.066 | [2] 0.177 | entospletinib -0.111
active: vorinostat -0.59

MITD1 (UniProt Q8WV92)
inactive: [1] 0.01 | silmitasertib -0.051 | [2] -0.079 | entospletinib -0.024
active: vorinostat 0.255

LRPPRC (UniProt P42704)
inactive: [1] -0.004 | silmitasertib 0.072 | [2] 0.023 | entospletinib 0.035
active: vorinostat -0.259

MORF4L1 isoform 2 (UniProt Q9UBU8)
Sequence of UniProt Q9UBU8 (Q9UBU8 whole entry, looked up): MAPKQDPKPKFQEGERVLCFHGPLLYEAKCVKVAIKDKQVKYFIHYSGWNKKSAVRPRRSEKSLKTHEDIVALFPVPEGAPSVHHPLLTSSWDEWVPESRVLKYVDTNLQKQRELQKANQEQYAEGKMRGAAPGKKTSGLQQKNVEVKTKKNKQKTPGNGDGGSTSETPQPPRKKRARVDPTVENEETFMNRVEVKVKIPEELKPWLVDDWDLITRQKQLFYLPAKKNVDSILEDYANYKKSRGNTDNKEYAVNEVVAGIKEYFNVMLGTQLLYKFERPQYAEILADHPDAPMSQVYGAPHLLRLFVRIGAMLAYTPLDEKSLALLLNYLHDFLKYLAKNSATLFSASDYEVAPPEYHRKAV
inactive: [1] 0.013 | vorinostat 0.058 | silmitasertib -0.002 | [2] 0.015 | entospletinib 0.018

KNSTRN (UniProt Q9Y448)
inactive: [1] -0.018 | vorinostat -0.054 | silmitasertib 0 | [2] 0.057 | entospletinib 0.02

MAPK8 isoform 3 (UniProt P45983)
active: vorinostat -0.395
inactive: [1] 0.064 | silmitasertib 0.007 | [2] 0.038 | entospletinib -0.039

MAP1S (UniProt Q66K74)
active: vorinostat -0.242
inactive: [1] 0.006 | silmitasertib -0.004 | [2] -0.025 | entospletinib 0.01

LIMS1 isoform 3 (UniProt P48059)
inactive: [1] -0.022 | vorinostat 0.049 | silmitasertib 0.013 | [2] 0.054 | entospletinib -0.016

MARCHF6 (UniProt O60337)
inactive: [1] 0 | vorinostat 0.057 | silmitasertib -0.037 | [2] -0.06 | entospletinib -0.028

MAP4K2 (UniProt Q12851)
inactive: [1] 0.03 | vorinostat -0.263 | silmitasertib 0.064 | [2] -0.104 | entospletinib 0.15

KSR1 (UniProt Q8IVT5)
inactive: [1] 0.029 | silmitasertib 0.081 | [2] 0.031 | entospletinib -0.025
active: vorinostat -0.49

MED14 (UniProt O60244)
active: vorinostat -0.21
inactive: [1] -0.01 | silmitasertib -0.035 | [2] 0.002 | entospletinib -0.084

MICU1 isoform 3 (UniProt Q9BPX6)
inactive: [1] -0.085 | vorinostat -0.133 | silmitasertib 0.065 | [2] -0.003 | entospletinib -0.019

MED10 (UniProt Q9BTT4)
active: entospletinib -0.349
inactive: [1] -0.001 | vorinostat -0.04 | silmitasertib -0.085 | [2] 0.021

KIF26A (UniProt Q9ULI4)
inactive: [1] -0.01 | vorinostat -0.178 | silmitasertib 0.068 | [2] -0.016 | entospletinib 0.057

MBLAC2 (UniProt Q68D91)
inactive: [1] -0.1 | vorinostat 0.084 | silmitasertib -0.015 | [2] -0.074 | entospletinib -0.011

KIF2A isoform 4 (UniProt O00139)
active: vorinostat -0.518
inactive: [1] -0.018 | silmitasertib 0.044 | [2] -0.015 | entospletinib -0.006

MBD2 (UniProt Q9UBB5)
inactive: [1] 0.018 | silmitasertib 0.017 | [2] -0.022 | entospletinib 0.022
active: vorinostat -0.244

MAP4K5 (UniProt Q9Y4K4)
inactive: [1] -0.072 | vorinostat -0.218 | silmitasertib -0.008 | [2] -0.07 | entospletinib 0

MINK1 (UniProt Q8N4C8)
Sequence of UniProt Q8N4C8 (Q8N4C8 whole entry, looked up): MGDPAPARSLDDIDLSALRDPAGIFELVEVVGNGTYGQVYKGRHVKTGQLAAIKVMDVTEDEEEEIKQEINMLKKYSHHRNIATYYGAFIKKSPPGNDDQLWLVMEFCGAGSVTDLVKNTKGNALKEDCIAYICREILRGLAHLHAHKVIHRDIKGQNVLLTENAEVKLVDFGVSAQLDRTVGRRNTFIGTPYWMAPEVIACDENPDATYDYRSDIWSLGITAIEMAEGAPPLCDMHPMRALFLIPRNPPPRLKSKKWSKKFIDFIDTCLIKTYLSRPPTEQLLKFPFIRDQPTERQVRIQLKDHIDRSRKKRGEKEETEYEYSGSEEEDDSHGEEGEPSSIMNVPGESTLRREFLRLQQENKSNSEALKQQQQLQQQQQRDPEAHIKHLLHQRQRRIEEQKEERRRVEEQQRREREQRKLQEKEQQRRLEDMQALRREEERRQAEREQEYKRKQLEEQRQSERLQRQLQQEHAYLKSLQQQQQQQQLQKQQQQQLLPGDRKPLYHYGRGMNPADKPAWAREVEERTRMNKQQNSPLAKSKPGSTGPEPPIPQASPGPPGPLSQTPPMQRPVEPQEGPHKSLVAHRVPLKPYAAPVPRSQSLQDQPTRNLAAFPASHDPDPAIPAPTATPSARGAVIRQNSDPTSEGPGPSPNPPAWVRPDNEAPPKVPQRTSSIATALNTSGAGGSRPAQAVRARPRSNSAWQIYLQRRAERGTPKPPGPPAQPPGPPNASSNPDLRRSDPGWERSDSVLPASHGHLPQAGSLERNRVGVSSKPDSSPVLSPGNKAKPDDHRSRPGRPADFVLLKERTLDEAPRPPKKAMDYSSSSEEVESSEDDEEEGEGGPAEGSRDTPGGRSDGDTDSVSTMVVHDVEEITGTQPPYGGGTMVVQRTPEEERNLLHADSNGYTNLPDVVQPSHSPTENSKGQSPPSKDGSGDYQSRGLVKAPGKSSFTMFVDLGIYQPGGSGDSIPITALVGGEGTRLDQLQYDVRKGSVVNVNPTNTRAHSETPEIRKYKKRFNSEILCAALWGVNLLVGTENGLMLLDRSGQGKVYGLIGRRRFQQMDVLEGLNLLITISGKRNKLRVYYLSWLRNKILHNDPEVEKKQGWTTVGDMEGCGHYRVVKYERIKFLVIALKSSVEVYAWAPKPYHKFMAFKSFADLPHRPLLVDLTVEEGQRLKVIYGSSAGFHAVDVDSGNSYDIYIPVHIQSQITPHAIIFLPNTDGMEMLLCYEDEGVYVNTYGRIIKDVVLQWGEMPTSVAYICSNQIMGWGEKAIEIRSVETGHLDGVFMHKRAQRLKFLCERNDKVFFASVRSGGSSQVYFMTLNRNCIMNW
inactive: [1] -0.02 | vorinostat -0.205 | silmitasertib -0.109 | [2] 0.043 | entospletinib 0.182

MARK1 (UniProt Q9P0L2)
active: silmitasertib 0.485
inactive: [1] 0.017 | vorinostat -0.225 | [2] -0.059 | entospletinib 0.049

MARF1 (UniProt Q9Y4F3)
active: vorinostat -0.471
inactive: [1] 0.006 | silmitasertib 0.003 | [2] -0.045 | entospletinib 0.049

MAPK12 (UniProt P53778)
inactive: [1] 0 | vorinostat 0.181 | silmitasertib -0.027 | [2] -0.067 | entospletinib -0.027

MAPKAPK3 (UniProt Q16644)
inactive: [1] -0.063 | silmitasertib -0.001 | [2] 0.162 | entospletinib -0.049
active: vorinostat -0.43

MAD2L1BP isoform 3 (UniProt Q15013)
inactive: [1] -0.026 | silmitasertib -0.019 | [2] 0.008 | entospletinib 0
active: vorinostat -0.299

MACROD1 (UniProt Q9BQ69)
inactive: [1] 0.11 | silmitasertib 0.04 | [2] 0.05 | entospletinib 0.047
active: vorinostat -0.363

LUC7L (UniProt Q9NQ29)
inactive: [1] 0.003 | vorinostat 0.136 | silmitasertib -0.126 | [2] -0.016 | entospletinib -0.019

MAPKAPK5 (UniProt Q8IW41)
Sequence of UniProt Q8IW41 (Q8IW41 whole entry, looked up): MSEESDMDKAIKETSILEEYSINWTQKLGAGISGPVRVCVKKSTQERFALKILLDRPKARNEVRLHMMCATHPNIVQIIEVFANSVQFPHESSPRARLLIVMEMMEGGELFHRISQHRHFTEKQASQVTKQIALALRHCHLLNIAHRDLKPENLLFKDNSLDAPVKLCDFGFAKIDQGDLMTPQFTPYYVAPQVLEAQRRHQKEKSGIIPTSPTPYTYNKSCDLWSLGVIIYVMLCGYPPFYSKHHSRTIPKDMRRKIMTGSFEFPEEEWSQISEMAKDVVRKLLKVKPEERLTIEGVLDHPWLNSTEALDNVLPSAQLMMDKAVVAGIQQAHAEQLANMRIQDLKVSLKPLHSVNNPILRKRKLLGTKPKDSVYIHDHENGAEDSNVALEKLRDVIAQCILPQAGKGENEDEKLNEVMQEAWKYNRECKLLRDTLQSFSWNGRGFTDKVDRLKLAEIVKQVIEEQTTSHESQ
inactive: [1] -0.012 | vorinostat 0.07 | silmitasertib 0.002 | [2] 0.052 | entospletinib 0.028

LLGL1 (UniProt Q15334)
active: vorinostat -0.524
inactive: [1] 0.078 | silmitasertib 0.077 | [2] -0.046 | entospletinib 0.042

KIF11 (UniProt P52732)
active: vorinostat -0.252
inactive: [1] -0.013 | silmitasertib 0.016 | [2] -0.033 | entospletinib 0.001

MBTPS1 (UniProt Q14703)
inactive: [1] 0.17 | vorinostat 0.116 | silmitasertib -0.023 | [2] -0.044 | entospletinib 0.094

MED16 (UniProt Q9Y2X0)
Sequence of UniProt Q9Y2X0 (Q9Y2X0 whole entry, looked up): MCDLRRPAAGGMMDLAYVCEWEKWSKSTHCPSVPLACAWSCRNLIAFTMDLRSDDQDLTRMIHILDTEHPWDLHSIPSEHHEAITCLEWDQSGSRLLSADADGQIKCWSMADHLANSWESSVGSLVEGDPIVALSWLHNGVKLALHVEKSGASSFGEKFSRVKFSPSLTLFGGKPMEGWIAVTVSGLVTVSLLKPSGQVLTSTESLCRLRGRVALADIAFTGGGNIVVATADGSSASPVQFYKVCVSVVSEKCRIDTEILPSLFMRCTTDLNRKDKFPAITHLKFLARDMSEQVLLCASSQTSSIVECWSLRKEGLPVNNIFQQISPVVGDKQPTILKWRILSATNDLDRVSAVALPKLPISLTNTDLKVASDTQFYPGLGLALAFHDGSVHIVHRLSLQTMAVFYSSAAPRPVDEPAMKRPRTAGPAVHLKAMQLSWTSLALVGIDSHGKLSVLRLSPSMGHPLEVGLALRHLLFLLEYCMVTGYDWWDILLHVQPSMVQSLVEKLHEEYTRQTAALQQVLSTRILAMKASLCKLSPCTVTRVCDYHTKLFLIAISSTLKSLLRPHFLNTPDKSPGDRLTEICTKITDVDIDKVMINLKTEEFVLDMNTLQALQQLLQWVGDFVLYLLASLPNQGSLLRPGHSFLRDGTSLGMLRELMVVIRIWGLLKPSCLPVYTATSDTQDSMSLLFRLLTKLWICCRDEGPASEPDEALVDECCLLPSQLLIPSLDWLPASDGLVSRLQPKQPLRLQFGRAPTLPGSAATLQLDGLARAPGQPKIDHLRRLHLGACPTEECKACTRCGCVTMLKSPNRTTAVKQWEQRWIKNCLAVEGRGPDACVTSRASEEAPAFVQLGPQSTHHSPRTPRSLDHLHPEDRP
active: vorinostat -0.354
inactive: [1] -0.005 | silmitasertib 0.052 | [2] -0.022 | entospletinib 0.016

MANEA (UniProt Q5SRI9)
inactive: [1] 0 | vorinostat 0.217 | silmitasertib -0.103 | [2] -0.047 | entospletinib 0.055

MLH1 (UniProt P40692)
inactive: [1] 0.04 | silmitasertib 0.025 | [2] 0.005 | entospletinib 0.022
active: vorinostat -0.312

LRRC40 (UniProt Q9H9A6)
active: vorinostat -0.315
inactive: [1] -0.005 | silmitasertib 0.027 | [2] -0.043 | entospletinib 0.02

KLC1 isoform 10 (UniProt Q07866)
inactive: vorinostat -0.144 | silmitasertib -0.165 | entospletinib -0.171

LY6E (UniProt Q16553)
inactive: [1] 0.165 | entospletinib -0.013

MRC2 (UniProt Q9UBG0)
inactive: vorinostat 0.346 | silmitasertib -0.051 | [2] -0.171 | entospletinib -0.055

MAP3K6 (UniProt O95382)
inactive: [1] -0.088 | entospletinib -0.043

MECR (UniProt Q9BV79)
Sequence of UniProt Q9BV79 (Q9BV79 whole entry, looked up): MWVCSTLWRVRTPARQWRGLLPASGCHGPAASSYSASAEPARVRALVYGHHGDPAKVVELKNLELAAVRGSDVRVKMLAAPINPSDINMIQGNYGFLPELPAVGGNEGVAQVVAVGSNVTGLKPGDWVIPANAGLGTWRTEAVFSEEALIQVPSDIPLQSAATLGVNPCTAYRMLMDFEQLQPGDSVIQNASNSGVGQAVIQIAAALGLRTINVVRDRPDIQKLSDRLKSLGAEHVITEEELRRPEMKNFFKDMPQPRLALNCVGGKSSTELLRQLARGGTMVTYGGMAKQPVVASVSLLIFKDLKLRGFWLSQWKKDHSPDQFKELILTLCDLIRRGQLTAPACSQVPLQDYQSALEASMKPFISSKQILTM
inactive: [1] -0.037 | silmitasertib 0.009 | [2] -0.016 | entospletinib 0.011
active: vorinostat -0.268

KIFC3 isoform 6 (UniProt Q9BVG8)
inactive: [1] 0.03 | vorinostat -0.025 | silmitasertib -0.124 | [2] 0.119 | entospletinib -0.063

MRPL30 isoform 2 (UniProt Q8TCC3)
inactive: vorinostat 0.041 | silmitasertib -0.023 | [2] -0.012 | entospletinib -0.046

LRRIQ1 (UniProt Q96JM4)
active: [2] 0.754
inactive: [1] 0.056

KRAS isoform 2 (UniProt P01116)
inactive: vorinostat 0.068 | silmitasertib -0.015 | [2] -0.045 | entospletinib -0.129

LEPROT (UniProt O15243)
inactive: silmitasertib 0.167 | [2] -0.007 | entospletinib 0.115
active: vorinostat -0.641

MCCC1 (UniProt Q96RQ3)
inactive: [1] 0.028 | silmitasertib 0.02 | [2] -0.003 | entospletinib 0.023
active: vorinostat -0.292

MAP3K4 isoform 2 (UniProt Q9Y6R4)
inactive: [2] 0.034

MED25 isoform 3 (UniProt Q71SY5)
inactive: silmitasertib 0.021 | [2] 0.024 | entospletinib 0.127
active: vorinostat -0.294

METTL21A (UniProt Q8WXB1)
inactive: vorinostat 0.07 | silmitasertib -0.016 | [2] -0.013

LYN isoform 2 (UniProt P07948)
inactive: vorinostat -0.118 | silmitasertib 0.049 | [2] -0.31 | entospletinib 0.129

MRPL27 (UniProt Q9P0M9)
inactive: vorinostat 0.087 | silmitasertib 0.106 | [2] -0.008 | entospletinib -0.027

LIMK1 (UniProt P53667)
inactive: [1] -0.127 | [2] 0.281 | entospletinib 0.027

KMT2B (UniProt Q9UMN6)
active: silmitasertib -0.76
inactive: vorinostat 0.531 | [2] 0.211 | entospletinib 0.116

MAN2B2 (UniProt Q9Y2E5)
inactive: vorinostat 0.117 | silmitasertib -0.014 | [2] -0.005 | entospletinib 0.019

LRRC7 (UniProt Q96NW7)
Sequence of UniProt Q96NW7 (Q96NW7 whole entry, looked up): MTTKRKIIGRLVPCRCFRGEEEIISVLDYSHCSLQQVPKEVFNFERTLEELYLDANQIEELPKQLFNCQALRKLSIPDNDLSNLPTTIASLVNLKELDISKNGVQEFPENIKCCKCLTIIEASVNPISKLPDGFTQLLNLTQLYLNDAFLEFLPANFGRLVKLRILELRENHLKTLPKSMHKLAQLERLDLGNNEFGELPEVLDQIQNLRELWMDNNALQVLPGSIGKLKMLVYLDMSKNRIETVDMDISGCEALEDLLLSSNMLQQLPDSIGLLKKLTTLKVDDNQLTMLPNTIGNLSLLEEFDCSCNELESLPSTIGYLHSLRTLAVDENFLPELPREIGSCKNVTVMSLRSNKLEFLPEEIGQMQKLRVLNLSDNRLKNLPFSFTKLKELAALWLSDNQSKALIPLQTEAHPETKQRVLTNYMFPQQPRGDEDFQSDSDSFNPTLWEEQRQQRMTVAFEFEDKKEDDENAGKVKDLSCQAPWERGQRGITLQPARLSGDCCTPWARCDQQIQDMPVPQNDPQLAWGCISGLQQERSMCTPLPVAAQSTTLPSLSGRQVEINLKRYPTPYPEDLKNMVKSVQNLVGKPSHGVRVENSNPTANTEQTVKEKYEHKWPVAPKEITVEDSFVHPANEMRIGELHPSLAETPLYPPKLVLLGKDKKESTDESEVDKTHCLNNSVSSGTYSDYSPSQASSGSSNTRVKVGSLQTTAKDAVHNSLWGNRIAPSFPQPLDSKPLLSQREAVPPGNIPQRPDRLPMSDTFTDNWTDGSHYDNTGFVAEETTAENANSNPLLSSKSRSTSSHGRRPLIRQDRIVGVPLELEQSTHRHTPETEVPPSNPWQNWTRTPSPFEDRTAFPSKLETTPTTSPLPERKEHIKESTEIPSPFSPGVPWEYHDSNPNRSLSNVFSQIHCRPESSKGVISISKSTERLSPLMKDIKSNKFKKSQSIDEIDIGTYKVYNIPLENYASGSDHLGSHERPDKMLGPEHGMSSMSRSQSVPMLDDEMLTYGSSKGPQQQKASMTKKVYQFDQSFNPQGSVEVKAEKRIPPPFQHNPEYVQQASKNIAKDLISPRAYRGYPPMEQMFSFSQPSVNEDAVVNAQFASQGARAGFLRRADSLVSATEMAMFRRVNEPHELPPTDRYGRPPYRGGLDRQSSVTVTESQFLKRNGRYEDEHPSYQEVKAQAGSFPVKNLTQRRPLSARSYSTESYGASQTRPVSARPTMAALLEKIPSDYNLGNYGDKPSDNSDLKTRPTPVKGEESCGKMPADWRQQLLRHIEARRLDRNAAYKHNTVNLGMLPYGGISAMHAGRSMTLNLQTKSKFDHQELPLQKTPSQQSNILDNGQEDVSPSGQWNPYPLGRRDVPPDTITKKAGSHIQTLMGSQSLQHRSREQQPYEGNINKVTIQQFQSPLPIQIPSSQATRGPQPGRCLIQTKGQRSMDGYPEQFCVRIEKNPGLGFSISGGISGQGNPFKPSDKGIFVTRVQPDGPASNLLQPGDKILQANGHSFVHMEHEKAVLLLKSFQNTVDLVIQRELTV
inactive: [1] -0.097 | [2] -0.012 | entospletinib -0.108

KIF14 (UniProt Q15058)
active: vorinostat -0.286
inactive: [1] 0.082 | silmitasertib -0.016 | [2] -0.019 | entospletinib -0.055
